From PubChem
In the library only some 3.6% were active in any assay of this set; here they are far more common.
3CLpro inhibitor = SARS-CoV 3CLpro protease inhibition; P0C6X7; recombinant SARS-CoV 3CLpro, quenched FRET peptide cleavage; inhibition, % at 6 µM; actives 0.14% (n = 290,000); AID 1706; in the data active means inhibition above about 12%
BoNT-F LC inh = blocks Botulinum neurotoxin F light chain protease; inhibition, % at 10 µM; AID 588497; actives 0.22% (n = 360,000); Multiplex microsphere protease cleavage assay, flow cytometry; in the data active means inhibition above about 35%, passing the limit was not always enough; inconclusive means no clear call, values can overlap the other calls; further: plate controls were buffer without enzyme for full effect and enzyme alone for no effect
BoNT-A LC inh2 = BoNT A light chain protease inhibition; multiplex microsphere protease substrate cleavage, flow cytometry; inhibition, % at 10 µM; actives 0.17% (n = 360,000); AID 588499; further: plate controls were buffer without enzyme for full effect and enzyme alone for no effect
BJeLR viability = BJeLR cell viability loss. inhibition, % (no concentration beside the values). actives 0.17% (n = 300,000). BJeLR (HRASV12) viability, CellTiter-Glo ATP luminescence, 48 h; in the data active means inhibition above about 50%; inconclusive means no clear call, values can overlap the other calls
Autofluor counter = flagged as autofluorescent in microsphere protease counterscreen. compound autofluorescence counterscreen, microsphere flow cytometry; hits give high values. fluorescence intensity (concentration not given with the values). actives 3.1% (n = 360,000); in the data active means fluorescence intensity above about 16000; inconclusive means no clear call, values can overlap the other calls
Anthrax LF inh2 = inhibitors of Bacillus anthracis lethal factor protease; P15917; multiplex microsphere protease cleavage assay, LF; inhibition, % at 10 µM; actives 0.12% (n = 360,000); further: plate controls were buffer without enzyme for full effect and enzyme alone for no effect
Target sequence (P15917 whole entry, looked up): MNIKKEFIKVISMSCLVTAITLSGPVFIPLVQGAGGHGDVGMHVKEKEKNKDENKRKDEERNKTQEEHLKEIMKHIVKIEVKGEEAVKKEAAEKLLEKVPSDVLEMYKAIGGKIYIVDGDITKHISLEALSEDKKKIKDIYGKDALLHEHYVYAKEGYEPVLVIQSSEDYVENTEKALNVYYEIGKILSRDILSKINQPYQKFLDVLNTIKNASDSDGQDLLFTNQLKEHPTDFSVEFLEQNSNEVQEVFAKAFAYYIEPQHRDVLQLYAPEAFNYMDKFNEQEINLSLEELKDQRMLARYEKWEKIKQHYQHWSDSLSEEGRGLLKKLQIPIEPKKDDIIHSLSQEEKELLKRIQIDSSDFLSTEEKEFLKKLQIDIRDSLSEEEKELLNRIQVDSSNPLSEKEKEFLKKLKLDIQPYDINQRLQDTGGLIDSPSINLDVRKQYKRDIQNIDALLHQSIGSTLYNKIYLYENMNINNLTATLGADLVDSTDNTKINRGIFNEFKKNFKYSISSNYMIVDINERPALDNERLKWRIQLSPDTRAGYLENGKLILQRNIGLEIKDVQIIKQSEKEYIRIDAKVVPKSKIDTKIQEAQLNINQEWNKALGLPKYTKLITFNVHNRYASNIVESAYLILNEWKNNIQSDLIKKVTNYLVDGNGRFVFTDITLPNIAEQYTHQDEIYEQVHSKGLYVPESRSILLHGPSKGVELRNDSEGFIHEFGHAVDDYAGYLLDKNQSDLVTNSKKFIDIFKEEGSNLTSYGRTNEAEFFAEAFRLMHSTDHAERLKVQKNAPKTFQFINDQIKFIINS
* hit, by the source's call; ? = inconclusive; . = no result shown. Unless noted, no stated cut-off is given here; in the data, active means inhibition above about 30%; inconclusive means no clear call, values can overlap the other calls; inactive means below that.

SMILES	3CLpro inhibitor	BoNT-F LC inh	BoNT-A LC inh2	BJeLR viability	Autofluor counter	Anthrax LF inh2
Cc1ccc(-c2cc(C(=O)N3CCN(C(=O)c4ccco4)CC3)no2)cc1	3.0	0.9	1.4	-7.1	20055*	-5.4
COc1ccc(C(CNC(=O)c2cccc(S(=O)(=O)N(C)c3ccccc3)c2)N2CCCC2)cc1 (stereo unspecified)	.	27.0	8.7	.	59722*	-6.0
Cc1ccccc1C(=O)N1CCN(CCNC(=O)C(=O)Nc2ccc(Br)cc2)CC1	1.9	-3.4	-1.4	-2.5	6316	1.7
CC(Nc1cc(N2CCCC2)ccc1[N+](=O)[O-])c1ccccc1 (stereo unspecified)	-5.2	-11.4	-0.5	-1.1	2982	-4.2
O=C(c1cccs1)N1CCN(S(=O)(=O)c2ccccc2)CC1	5.4	-3.5	-0.9	-0.7	16321*	-1.9
CCOC(=O)c1cc(C)sc1N1C(=O)C2C3C=CC(C3)C2C1=O (stereo unspecified)	1.9	-3.5	-2.0	6.4	24106*	-0.1
O=C(/C(=C/c1ccc(Cl)cc1)c1nc2ccccc2[nH]1)c1cccs1	2.2	-3.2	-1.5	47.9	16724*	-3.0
Cc1nn(C)c(C)c1/C=C/C(=O)c1ccccc1	-2.3	-8.0	-6.3	0.3	24377*	-4.2
O=C(OCc1nc2ccccc2[nH]1)C12CC3CC(CC(C3)C1)C2	-0.5	-11.1	-3.5	-15.2	17109*	-4.8
CC(=O)NC(Cc1ccccc1)C(=O)NC1CCN(C(=O)NCc2ccccc2)CC1 (stereo unspecified)	1.8	-0.5	-1.0	-5.3	4616	-1.2
CCOc1cc(C(=O)OCC(=O)Nc2cc(C)on2)cc(OCC)c1OCC	1.4	-6.2	-5.3	-0.8	22120*	2.7
Cc1ccc(NC(=O)C(C)N2C(=O)C3C4CC(C(Br)C4Br)C3C2=O)cc1 (stereo unspecified)	-4.1	-2.6	-0.9	-7.7	22632*	-2.0
CCOc1ccc(C(CC(=O)O)NC(=O)c2ccco2)cc1 (stereo unspecified)	1.2	2.6	?	4.2	19729*	-6.8
COc1ccc(-c2nn(-c3ccccc3)cc2C(=O)N2CCN(S(=O)(=O)c3cccc(F)c3)CC2)cc1	.	-1.3	-1.4	-1.3	6707	-2.8
CC(NC(=O)/C=C/c1ccccc1[N+](=O)[O-])C1CC2CCC1C2 (stereo unspecified)	-3.0	4.6	1.0	-8.0	5045	3.8
Cc1cccc(-c2n[nH]c(=S)n2Cc2ccccc2)c1	1.0	-9.9	-1.3	6.2	3630	1.3
O=C(CCC(=O)N1CCc2ccccc21)N1CCc2ccccc21	-1.6	.	.	.	.	.
CCOc1ccc(CC(=O)Nc2sc(Cc3ccccc3)cc2C(N)=O)cc1OCC	0.8	-7.5	-4.7	3.5	17390*	-1.8
COc1ccc(S(=O)(=O)Nc2ccc(S(=O)(=O)Nc3nccs3)cc2)cc1	-10.7	13.4	-0.6	0.5	3642	2.7
COCCCN=C1NN=C(c2cc(C)n(Cc3ccco3)c2C)CS1	3.9	-23.1	1.7	60.5*	2395	-1.1
Cc1nc(C(F)(F)F)ccc1C(=O)N1CCC1(C)C(=O)NS(=O)(=O)c1c(C)noc1C (stereo unspecified)	.	0.0	0.1	.	3473	-2.3
COc1ccc(-c2noc(CN3CCCCC3)n2)cc1OC	-3.8	3.6	2.3	-4.9	21443*	-1.6
O=S(=O)(c1ccccc1)c1nc(-c2ccco2)oc1NCCCN1CCOCC1	-9.1	16.2	0.6	4.1	4174	-1.8
Cc1cc(Cl)c(S(=O)(=O)N2CCN(c3ccc(F)cc3)CC2)cc1OCC(=O)NC1CCCCC1	-0.4	-2.9	-1.2	-8.9	16526*	-4.1
COc1ccc(C)cc1-n1nnnc1SCc1cc(=O)n2cc(C)ccc2n1	-1.0	-2.5	0.6	-2.2	4388	-3.4
SMILES	3CLpro inhibitor	BoNT-F LC inh	BoNT-A LC inh2	BJeLR viability	Autofluor counter	Anthrax LF inh2
CCOc1ccc(-n2c(SCC(=O)c3c(N)n(C)c(=O)n(C)c3=O)nnc2-c2cccnc2)cc1	1.5	-21.5	-0.1	4.3	2729	2.1
COc1cccc(C(=O)/C(C#N)=N/Nc2cccc(-c3ccnc(C)n3)c2)c1	-1.9	-1.7	-0.4	3.1	4306	-0.9
CCCCCCCCOc1ccc(C(=O)O)cc1	.	-9.4	-0.4	.	4213	-3.5
Cc1ccc(C)c(-n2nnnc2SCC(=O)NCCC2=CCCCC2)c1	4.1	-2.3	-0.5	-10.0	16990*	-2.1
Cc1ccc(Cn2c(CN3CC(C)OC(C)C3)nc3c2c(=O)[nH]c(=O)n3C)cc1 (stereo unspecified)	0.5	0.5	0.1	13.8	20485*	-3.0
NS(=O)(=O)c1cccc(NC(=O)Cn2cnc3ccccc3c2=O)c1	-1.4	2.2	3.1	13.7	20676*	-3.9
CCOc1cc(S(=O)(=O)N2CCCCC2)ccc1F	-1.3	3.2	2.4	-17.2	22074*	-1.7
O=C(OCC(=O)N1CCc2ccccc21)c1n[nH]c(=O)c2ccccc12	.	-3.7	-0.1	.	3035	-12.2
